Data from PubChem BioAssay (Tox21).
Records with an inconclusive call do not appear. Entries that show only a call come without a potency. Values without a mark were called inactive. The source made the active and inactive calls. The call rests on the fitted dose curve; in most records, active means well fitted cell-killing curve with a large enough effect in the repeat runs; inconclusive means weak or mixed curves, or effect the other way; inactive means flat fitted curve, though single readings scatter.

assay: qHTS RealTime-Glo MT Cell Viability Assay in HEK293 cells - 0 hour (AID 1224880); conditions: RealTime-Glo luminescence; series mostly up to 76.8 µM; further: nearly all actives have a fitted effect of over 45% in size; on activity change, negative = cytotoxicity: top concentration of the series differs between compounds
Text: U.S. Tox21 Program National Center for Advancing Translational Sciences [NCATS] NIH Chemical Genomics Center [NCGC] U.S. Environmental Protection Agency [EPA] National Institutes of Environmental Health Sciences [NIEHS] National Toxicology Program [NTP] U.S. Food and Drug Administration [FDA] Tox21 Assay Overview: Measure of cell viability is critical in the cell-base assay. Analysis of cell viability is necessary for the characterization of cell responses to cytotoxic drugs and environmental stress. A RealTime-Glo MT Cell Viability Assay to monitor cell viability in real time of continues cell culture during 40 hours of compound treatment was used to screen Tox21 10K library compounds in Hek293 cells. The RealTime-Glo MT Cell Viability Assay is a nonlytic, homogeneous, bioluminescent method to measure cell viability in real time using a simple, plate-based method. The assay involves adding NanoLuc luciferase and a cell-permeant prosubstrate to cells in culture. Viable cells reduce the proprietary prosubstrate to generate a substrate for NanoLuc luciferase. This substrate diffuses from cells into the surrounding culture medium, where it is rapidly used by the NanoLuc Enzyme to produce a luminescent signal. The signal correlates with the number of viable cells, making the assay well suited for cytotoxicity studies.
Tox21 Assay Protocol Summary: The mixture of Hek293 cell suspension and reagents were dispensed at 600cells/6 ul/well in 1536-well tissue culture treated black solid bottom plates using a Multidrop dispenser. After the assay plates were incubated at a 37 C/5% CO2 incubator for 5 hours, 23 nL of compounds dissolved in DMSO, positive and negative controls was transferred to the assay plate by a pintool work station. The plates were incubated at 37 C for 40 hours. The luminescence intensity were measured at 0h, 8h, 16h, 24h, 32h and 40h time points using ViewLux plate reader during compound treatment.
Potency means the concentration at half of the fitted maximal effect.

SMILES | Potency | activity change, negative = cytotoxicity
O=C(O)COC(=O)Cc1ccccc1Nc1c(Cl)cccc1Cl | inactive | –
O=[N+]([O-])c1cccc(Cl)c1Cl | inactive | –
Cc1ccccc1N=Nc1ccc(N=Nc2c(O)ccc3ccccc23)c(C)c1 | inactive | –
CC(C)(C)C(=O)OCOP(=O)(COCCn1cnc2c(N)ncnc21)OCOC(=O)C(C)(C)C | inactive | –
ClC(Cl)(Cl)c1ccc(C(Cl)(Cl)Cl)cc1 | inactive | –
C=CC[N+]1([C@H]2C[C@H]3[C@@H]4CC[C@H]5C[C@H](OC(C)=O)[C@@H](N6CCCCC6)C[C@]5(C)[C@H]4CC[C@]3(C)[C@H]2OC(=O)CC)CCCCC1 | inactive | –
O=C(C(=O)c1ccc(Br)cc1)c1ccc(Br)cc1 | – | -3.2% [at 15.8 µM]
CC1=CCC(C(C)C)C=C1 (stereo not given) | inactive | –
O=[N+]([O-])c1cc[n+]([O-])cc1 | inactive | –
CC[C@]12CCCN3CCc4c(n(c5ccccc45)C(=O)C1)[C@@H]32 | inactive | –
CC(=O)N(O)CCCCCNC(=O)CCC(=O)N(O)CCCCCNC(=O)CCC(=O)N(O)CCCCCN | inactive | –
NC(=S)N/N=C/c1cccnc1 | inactive | –
CC(=O)N(CC(=O)N(C)C)c1ccccc1 | inactive | –
C1=Cc2ccccc2C1 | inactive | –
O=c1c2ccccc2nnn1CCl | inactive | –
CC1CCc2cc(F)cc3c(=O)c(C(=O)O)cn1c23 (stereo not given) | inactive | –
NC[C@H]1O[C@H](O[C@H]2[C@H](O)[C@@H](O[C@H]3O[C@H](CO)[C@@H](O)[C@H](N)[C@H]3O)[C@H](N)C[C@@H]2N)[C@H](O)[C@@H](O)[C@@H]1O | – | 12.9% [at 6.97 µM]
CCN(CC)C(C)=O | inactive | –
CC(C)CCCCCCOC(=O)c1ccc(C(=O)OCCCCCCC(C)C)c(C(=O)OCCCCCCC(C)C)c1 | inactive | –
CC(C)c1ccccc1C(C)C | inactive | –

SMILES | Potency | activity change, negative = cytotoxicity
CC(C)c1cccc(C(C)C)c1NC(=O)NS(=O)(=O)c1cc(C(C)(C)O)co1 | inactive | –
CCCCOC(=O)/C=C\C(=O)OCCCC | inactive | –
C=C(C)C(=O)OCCN(C)C | inactive | –
Cn1sccc1=O | inactive | –
O=C(O)C1CCC(C(=O)O)CC1 (stereo not given) | inactive | –
CCOc1cc(OCC)c(C(=O)CCC(=O)O)cc1OCC | inactive | –
NCCCOCCOCCOCCCN | inactive | –
CCN(CC)CCOC(=O)C1(c2ccccc2)CCCC1 | inactive | –
CCC(C)N(C)C(=O)c1cc2ccccc2c(-c2ccccc2Cl)n1 (stereo not given) | 31.7 µM (active) | –
CCN(CC)C(C)CN1c2ccccc2Sc2ccccc21 (stereo not given) | inactive | –
NCCCN(CCO)CCO | inactive | –
Cc1ccc2c(ccc3ccccc32)c1 | inactive | –
CCOC(=O)C1=C(C)NC(C)=C(C(=O)OC)C1c1cccc([N+](=O)[O-])c1 (stereo not given) | 5.35 µM (active) | –
Cc1c(Cn2ccnc2)c2ccccc2n1CCC(=O)O | inactive | –
O=c1[nH]cnc2ccccc12 | inactive | –
CCc1nn(C2CCCCC2)c2cc(C3(C#N)CCC(C(=O)O)CC3)ccc12 (stereo not given) | inactive | –
COCCCCCCCCOCCC[Si](C)(O[Si](C)(C)C)O[Si](C)(C)C | inactive | –
CCN(CCO)CCCC(C)Nc1ccnc2cc(Cl)ccc12 (stereo not given) | – | 3.38% [at 6.97 µM]
Cn1c(N)nc2nc[nH]c2c1=O | inactive | –
Oc1ccc2c(c1)OCO2 | inactive | –
